Mtb FBA inh – inhibits M. tuberculosis FBA enzyme | purified M. tuberculosis FBA, fluorescence read-out | 2.3% of 360,000 active | inhibition, % at 1 µM | P9WQA3; in the data active = inhibition above about 27%;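 also: 0% = vehicle and 100% = reference inhibitor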
Target sequence (P9WQA3 whole entry, looked up): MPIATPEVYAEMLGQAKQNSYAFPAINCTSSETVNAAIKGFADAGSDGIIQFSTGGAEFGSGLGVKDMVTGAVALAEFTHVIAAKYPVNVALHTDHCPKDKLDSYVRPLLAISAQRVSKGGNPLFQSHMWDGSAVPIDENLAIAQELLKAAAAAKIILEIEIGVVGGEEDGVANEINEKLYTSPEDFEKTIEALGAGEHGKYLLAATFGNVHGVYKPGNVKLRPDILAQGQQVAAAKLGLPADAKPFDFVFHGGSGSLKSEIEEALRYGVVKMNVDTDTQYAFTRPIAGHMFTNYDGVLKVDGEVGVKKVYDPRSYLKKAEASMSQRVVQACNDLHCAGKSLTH
GDH-TPI counter-1 – GDH-TPI coupled enzyme inhibition counter-screen; AID 588335; 1.2% of 360,000 active; inhibition, % at 4.8 µM; GDH-TPI coupled enzyme counterscreen, NADH absorbance;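 also: 0% = DMSO wells and 100% = wells lacking the enzyme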
CCHF vOTU inh – CCHFV vOTU protease inhibition; Pep-AMC fluorescence; inhibition, % at 11.5 µM; 0.55% of 370,000 active; also: 0% = vehicle wells with enzyme and 100% = no enzyme wells
Vc quorum ag – induces V. cholerae light production without autoinducers; 0.16% of 350,000 active; V. cholerae BH1578 lux reporter, luminescence, 6 h; activation, % at 18.7 µM; in the data active = activation mostly above about 9.7%, no sharp cut-off
Mtb FBA confirm – Mtb FBA inhibition, confirmed; shares compounds with Mtb FBA inh; purified M. tuberculosis FBA, fluorescence read-out; inhibition, % at 1 µM; 78% of 5,600 active; AID 651616; in the data active = inhibition above about 27%;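 also: 0% = vehicle wells and 100% = reference inhibitor wells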
GDH-TPI counter-2 – GDH-TPI inhibition counter-screen for FBA inhibitors; shares compounds with Mtb FBA inh; GDH-TPI coupled enzyme counterscreen, fluorescence; inhibition, % at 1 µM; 81% of 5,600 active; in the data active = inhibition above about 10%
* = called active by the depositor; i = inactive; . = no result given; + = active, no number. Only some compounds are listed: those with a hit (about 3.9% of all), similar ones and a draw of the others. Rule as the data show it, unless noted: active = inhibition above about 30%; inactive = the rest.

SMILES	Mtb FBA inh	GDH-TPI counter-1	CCHF vOTU inh	Vc quorum ag	Mtb FBA confirm	GDH-TPI counter-2
CCN(CC)c1ccc(C(=O)OCc2cc(=O)oc3cc(O)ccc23)cc1	72*	32*	4	0	-4	-2
CCC(=O)Nc1ccc2c(c1)nc1n2CCN(C2CCCCC2)C1	62*	3	-9	1	92*	91*
Cc1ccc(CC2S/C(=N/N=C/c3ccco3)NC2=O)cc1 (stereo not given)	6	24	5	i	.	.
COc1ccc2oc(C(=O)OC(C)C(=O)N3C(C)CCCC3C)c(C)c2c1 (stereo not given)	62*	18	-6	-5	51*	31*
COC(=O)COc1ccc(S(=O)(=O)N2CCN(c3ccccc3)CC2)cc1	-3	1	5	-1	.	.
CCNC(=O)NC(=O)COC(=O)c1ccccc1SCC(=O)NC(=O)NCC	79*	20	-40	0	18	8
COc1ccc(Br)cc1CNC(=O)c1ccc2c(c1)N(C)CCS2	50*	4	-31	1	+	152*
Cc1cc(=O)oc2c(C)c(OCC(=O)NC3CC(C)(C)NC(C)(C)C3)ccc12	18	10	13	i	.	.
CCOC(=O)C(C)Sc1nc(-c2ccco2)cc(C(F)(F)F)c1C#N (stereo not given)	29*	3	-38	i	124*	95*
O=C(CN(C(=O)CNC(=O)c1cccs1)c1ccc(F)cc1)NC1CCCCC1	-2	-3	2	0	.	.
O=Cc1ccc(-c2nc3ccccc3s2)o1	33*	18	-34	8	31*	30*
Cc1nc2scc(C)n2c(=O)c1S(=O)(=O)NCc1ccccc1Cl	34*	11	-11	-3	180*	132*
Cc1cc(OCC(=O)Nc2ccc(S(=O)(=O)N3CCN(C)CC3)cc2)cc(C)c1Cl	-3	7	7	.	.	.
Cc1cccc(/C=N/NC(=O)c2cc(C3CC3)nc3ccccc23)n1	6	16	5	0	.	.
C/C(=N/NC(=O)COc1ccc(C(C)(C)C)cc1)c1ccc(N2CCOCC2)cc1	3	21	14	i	.	.
CC1CC(C)CN(c2oc(-c3ccco3)nc2C#N)C1 (stereo not given)	91*	19	-33	0	6	4
Cc1ccc(Cc2c(C)c(C#N)c3[nH]c4ccccc4n3c2=O)cc1	48*	-5	-7	0	95*	65*
Clc1ccc(SCc2cn3ccccc3n2)cc1	61*	0	4	-1	+	+
CSc1ccc(/C=C/C(=O)N2CCCN(C)CC2)cc1	32*	18	-20	i	52*	45*
CC1(C)CC(=O)C2=C(C1)c1c(ccc3ccccc13)NC2c1ccc(Br)o1 (stereo not given)	31*	16	5	i	174*	148*
O=C(Nc1nnc(/C=C/c2ccccc2)s1)c1ccco1	34*	74*	12	0	-1	0
COc1cc2cc(C(c3nnnn3Cc3ccc(F)cc3)N3CCCCCC3)c(=O)[nH]c2cc1OC (stereo not given)	49*	22	.	i	-2	-2
Cc1cc(-c2ccccc2)nc2oc(C(=O)NN)c(N)c12	39*	9	-10	0	55*	44*
O=S(=O)(NCc1ccccc1)c1ccc(-c2cnc(C3CC3)o2)cc1	27*	3	14	-2	+	158*
CC(=O)Nc1cccc(-c2cn3ccc(C)cc3n2)c1	50*	12	-17	0	+	+
SMILES	Mtb FBA inh	GDH-TPI counter-1	CCHF vOTU inh	Vc quorum ag	Mtb FBA confirm	GDH-TPI counter-2
CCCOc1ccc(-c2nc(C#N)c(NCCCn3ccnc3)o2)cc1	105*	15	-27	i	105*	81*
Nc1ccc(C#Cc2ccc3oc4ccccc4c(=O)c3c2)cc1	3	18	-5	-2	.	.
CCc1cc(=O)oc2cc(OC3CCCCC3=O)ccc12 (stereo not given)	53*	7	-37	-1	192*	164*
O=S1(=O)CCC(NC(=S)Nc2ccc3ccccc3c2)C1 (stereo not given)	1	-8	-10	-1	.	.
Cc1nc(-c2ccccc2)sc1-c1ccn[nH]1	110*	13	-56	i	33*	24*
CCOc1ccc(-c2cc3cc(OC)c(OC)cc3c(C)n2)cc1	28*	2	-9	-1	60*	43*
COC(=O)C1=C(Nc2ccc(C)cc2)C=C(C)C(C(=O)OC)C1c1ccc(OC)cc1 (stereo not given)	3	8	4	0	.	.
CC[C@]12c3[nH]c4cc(-c5ccco5)ccc4c3CCN1C(=O)[C@@H](CC(=O)NCCc1ccccn1)C[C@@H]2C(=O)N1CCN(C(=O)C2CC2)CC1	30*	4	-62	0	47*	33*
C=C(C)CSc1nnc2n(N)c(=O)c3ccccc3n12	1	6	-6	0	.	.
COC(=O)c1ccc(COc2ccc3c(C)c(C)c(=O)oc3c2C)o1	.	.	.	6	.	.
O=C1CCCC2=C1C1(CCCC1)N=C(Nc1nc3ccccc3o1)N2	1	12	6	i	.	.
Cc1cc(C)c(C)c(OCc2nc(-c3cccnc3)no2)c1	-2	-2	-2	i	.	.
CCOc1ccc(S(=O)(=O)N(CC(=O)NCC2CCCO2)c2ccc(F)cc2)cc1 (stereo not given)	0	-5	4	0	.	.
COC(=O)C1=CN(Cc2ccc(F)cc2)C=C(C(=O)OC)C1c1ccc(O)c(OC)c1	6	14	-7	0	.	.
COC(=O)CCCn1cc(CN2CC(N(C)C)CS2(=O)=O)nn1 (stereo not given)	.	.	-15	.	.	.
CCCCCC(=O)Nc1c2c(nc3ccccc13)CCC2	2	-1	-5	i	.	.
COc1ccc(Nc2nccc(N(C)C)c2C#N)cc1	7	0	-7	0	.	.
CCOC(=O)c1ccc(-c2ccc(/C=N/NC(=O)c3cncc(Br)c3)o2)cc1	2	-1	-4	-1	.	.
Cc1ccc(CS(=O)Cc2ccc(C(=O)NCCCc3ccccc3)o2)cc1 (stereo not given)	4	7	0	i	.	.
Cc1ccc2nc(-c3ccc(NC(=O)CCN4C(=O)c5ccccc5C4=O)cc3)sc2c1	97*	10	-86	1	162*	122*
CCCc1cc(=O)oc2c(C)c(OCC(=O)NC3CC(C)(C)NC(C)(C)C3)ccc12	18	10	2	0	.	.
COC(=O)c1cc(NC(=O)CN(C)Cc2ccccc2)cc(C(=O)OC)c1	35*	14	-48	0	26	22*
CCCCn1nc2cc(C(=O)NCc3ccc(OC)cc3)ccc2c1OCC	40*	8	-37	0	94*	85*
CCN(CC)c1ccc2cc(-c3nc4ccccc4[nH]3)c(=O)oc2c1	2	9	.	i	.	.
CCCn1c(=O)[nH]c(=O)c2c1nc(-c1ccc(OC(F)(F)C(F)C(F)(F)F)cc1)n2CCOC (stereo not given)	16	-1	5	0	.	.
